From PubChem
Rows were chosen to be rich in hits. Some 1.1% of all compounds tested hit in one or more screens of this group.
PI4K2A inh = blocks human PI4K2A kinase activity; 420,000 compounds, 0.13% hits; purified PI4K2A, ADP-Glo luminescence, 1 h; active compounds read low; Q9BTU6; activity change, negative = inhibition, % at 76.9 µM; in the data active = activity change below about -50%; inconclusive = mostly about -30% to -49%
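Compounds are screened against recombinant PI4K2A using PI as substrate and ATP, the latter dispensed at 300 microM. Reactions run one hour at ambient temperature before ADP-Glo detection; full inhibition defined by wells lacking enzyme.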
TrxR1 substrate = substrates of rat thioredoxin reductase 1. 390,000 compounds, 0.01% hits. Potency, µM (titrated, usually from 114 µM). O89049. purified TrxR1 substrate turnover, NADPH consumption readout; also: nearly all actives have a fitted effect of over 50% in size
Target sequence (O89049 whole entry, looked up): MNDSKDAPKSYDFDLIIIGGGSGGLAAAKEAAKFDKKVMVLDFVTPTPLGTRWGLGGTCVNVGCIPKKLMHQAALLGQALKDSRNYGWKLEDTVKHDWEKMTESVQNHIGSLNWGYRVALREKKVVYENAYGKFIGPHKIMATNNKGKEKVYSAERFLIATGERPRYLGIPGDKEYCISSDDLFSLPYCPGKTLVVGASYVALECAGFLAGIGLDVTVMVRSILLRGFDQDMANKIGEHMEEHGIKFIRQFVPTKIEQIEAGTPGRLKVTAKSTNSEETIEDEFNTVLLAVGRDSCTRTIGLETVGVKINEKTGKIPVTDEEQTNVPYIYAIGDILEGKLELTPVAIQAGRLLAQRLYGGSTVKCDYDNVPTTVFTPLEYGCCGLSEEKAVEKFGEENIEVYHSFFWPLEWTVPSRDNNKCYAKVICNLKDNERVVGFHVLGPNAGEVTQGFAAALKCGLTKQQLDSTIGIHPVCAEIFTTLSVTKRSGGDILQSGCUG
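Rat TrxR1, dispensed at 90 nM, was prereduced with 400 uM NADPH (final) for 5 min at ~22 deg C, then incubated with compound 15 min before 400 uM selenite. A first-read NADPH fluorescence drop versus no-compound background flagged substrates.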
Integrin act MD = integrin-mediated muscular dystrophy alleviation activation; alpha7betagal myoblasts, beta-gal FDG fluorescence, 48 h; 350,000 compounds, 0.064% hits; Potency, µM (highest dose often 38.3 µM), actives largely listed as activators; AID 624291; also: nearly all actives have a fitted effect of over 60% in size
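alpha7betagal+/- myoblasts (passage 13, 250/well) treated 48 h at 37C with compounds at 1:260 dilution of DMSO stock. Lysed, then beta-galactosidase activity read as FDG fluorescence (ex 480/em 540) after 30 min, with pre-read for autofluorescence.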
LDHA inh = LDHA (human) enzyme inhibition; P00338; purified LDHA, NADH/diaphorase-resazurin fluorescence; active compounds read low; activity change, % (values are at about 110 or 230 µM); 480,000 compounds, 0.15% hits; AID 1347041; in the data active = activity change below about -30%; inconclusive = mostly about -25% to -30%
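Remaining NADH was detected by diaphorase (0.133 mg/mL) converting 37 µM resazurin to fluorescent resorufin, read at 0 and 20 minutes. The preceding 5-minute room-temperature reaction used 2 nM LDHA, 0.2 mM sodium pyruvate and 0.06 mM NADH at pH 7.4.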
GALK inh = galactokinase (human) inhibition; P51570; Purified GALK, Kinase-Glo residual ATP luminescence; Potency, µM (highest dose often 57.5 µM), actives largely listed as inhibitors; 270,000 compounds, 0.007% hits; AID 1868
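Luminescence from leftover ATP (Ultra-Glo luciferase/luciferin) served as read-out after a 1 h room-temperature reaction of 5 nM GALK with 35 uM ATP and 100 uM galactose.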
TrxR1 inh = blocks rat thioredoxin reductase 1; AID 588453; 390,000 compounds, 1% hits; O89049; Potency, µM (highest dose often 114 µM), most hits filed as inhibitors; recombinant rTrxR1, NADPH fluorescence consumption, selenite substrate; also: nearly all actives have a fitted effect of over 65% in size
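Rat TrxR1 (90 nM in the dispensed reagent) was pre-reduced with 400 uM NADPH for 5 min at room temperature, then incubated with compound for 15 min. After 400 uM selenite was added, NADPH fluorescence (Ex 340/Em 450 nm) was followed for 8 min.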
Large screens that a line does not name were inactive; ! = not confirmed by another sample. Unless noted, calls follow the shape of the dose curve; as a rule, active = well fitted curve in the direction sought with a large enough effect; inconclusive = small, poorly fitted or top-dose-only effect, or another doubt; inactive = no such curve, though single readings can be large; an effect the other way counts as inactive or inconclusive.

Cc1cc(-c2ccc(C=O)o2)ccc1Br	none (no result: PI4K2A inh, TrxR1 substrate, Integrin act MD, GALK inh, TrxR1 inh)
CCN(CC)CCCN1C(=O)C(=O)/C(=C(/O)c2ccc3c(c2)CC(C)O3)C1c1ccncc1 (stereo unspecified)	none (no result: PI4K2A inh, TrxR1 substrate, Integrin act MD, LDHA inh, TrxR1 inh)
CSc1nc(-c2ccco2)nn1C(=O)c1ccco1	TrxR1 inh inconclusive
Cc1ccc(C2C=C(c3ccccc3)Nc3ncnn32)cc1 (stereo unspecified)	TrxR1 inh 44.7µM (no result: GALK inh)
COc1ccc(S(=O)(=O)N2CCCN(CC(=O)Nc3ccc4c(c3)OCO4)CC2)cc1	TrxR1 inh 79.4µM
C=C1C(=O)O[C@@H]2[C@H]3O[C@]3(C)CCC=C(C)CC[C@@H]12	TrxR1 inh 16.8µM! (no result: Integrin act MD, LDHA inh, GALK inh)
Cc1cccc(OCc2nc(C)c(C(=O)Nc3cc(C)ccc3C)s2)c1	LDHA inh -35.3 (no result: PI4K2A inh, TrxR1 substrate, Integrin act MD, GALK inh, TrxR1 inh)
Cc1cc(NS(=O)(=O)c2ccc(NC(=O)/C=C/c3ccc(C)o3)cc2)nc(C)n1	Integrin act MD inconclusive, TrxR1 inh 28µM
Cc1ccc2c(c1)N(CC(=O)c1cn(C)c3ccccc13)C(=O)CO2	none (no result: PI4K2A inh, TrxR1 substrate, Integrin act MD, GALK inh, TrxR1 inh)
COc1ccc(C(=O)CCS(=O)(=O)c2ccc(F)cc2)cc1OC	none (no result: PI4K2A inh, TrxR1 substrate, Integrin act MD, LDHA inh, TrxR1 inh)
COc1ccccc1N=Cc1c(C)[nH]n(-c2ccc(C)cc2C)c1=O	none
O=C(/C(Br)=C/Nc1cc(Cl)ccc1Cl)C(F)(F)F	TrxR1 inh 39.8µM
COC(=O)C(C)Oc1ccc2c(-c3ccccc3)cc(=O)oc2c1 (stereo unspecified)	LDHA inh -32 (no result: PI4K2A inh, TrxR1 substrate, Integrin act MD, GALK inh, TrxR1 inh)
Cn1c(=O)c2[nH]c(-c3ccc(S(=O)(=O)O)cc3)nc2n(C)c1=O	TrxR1 inh 32µM! (no result: Integrin act MD, GALK inh)
Fc1ccc(C2=CC(c3ccc(Br)o3)n3ncnc3N2)cc1 (stereo unspecified)	TrxR1 inh 7.94µM
CC(Oc1ccc2c(-c3ccccc3)cc(=O)oc2c1)C(=O)O (stereo unspecified)	none
CCn1nc(-c2ccccc2C)nc2c(=O)n(C)c(=O)nc1-2	TrxR1 substrate 14.1µM, TrxR1 inh inconclusive (no result: PI4K2A inh, Integrin act MD, GALK inh)
COc1cc(S(=O)(=O)Nc2ccc(C)cc2)ccc1N=Cc1c(C)[nH]n(-c2ccc(C)cc2)c1=O	none
Cc1ccc(S(=O)(=O)Nc2ccc(Nc3nccn4c(-c5ccc6ccccc6c5)cnc34)cc2)cc1	LDHA inh -87.4 (no result: TrxR1 substrate, Integrin act MD, GALK inh, TrxR1 inh)
COc1ccc(C(=O)c2oc3ccc(NC(=O)c4ccncc4)cc3c2C)cc1	none (no result: PI4K2A inh, TrxR1 substrate, Integrin act MD, GALK inh, TrxR1 inh)
COc1cccc(CN2CCC(C(=O)N3CCN(Cc4ccc5c(c4)OCO5)CC3)CC2)c1	LDHA inh -33.1
Cc1ccccc1/C=N/N1C(=O)CSC1=S	TrxR1 inh 35.5µM
O=C1CC(=O)N(CCNc2ncc(C(F)(F)F)cc2Cl)C(=O)N1	none
CN(C)Cc1cc(C(C)(C)C)cc(C(C)(C)C)c1O	none
CCn1nnc2cc(C(=O)Nc3nc(-c4ccc5c(c4)CC(=O)N5)cs3)ccc21	none (no result: PI4K2A inh, TrxR1 substrate, Integrin act MD, GALK inh, TrxR1 inh)
O=C1CSC(=S)N1/N=C/c1cc(Br)c(O)c(Br)c1	TrxR1 inh 79.4µM
Cc1ccc(CNC(=O)CC(C)S(=O)(=O)c2ccc3c(c2)NC(=O)CS3)o1 (stereo unspecified)	TrxR1 inh 15.8µM
COc1cccc(-c2c(NC(=O)c3ccc([N+](=O)[O-])cc3)oc3ccc(Cl)cc3c2=O)c1	none (no result: PI4K2A inh, TrxR1 substrate, Integrin act MD, GALK inh, TrxR1 inh)
CN(C)Cc1cc(O)c(CN(C)C)cc1O	TrxR1 inh 14.1µM (no result: GALK inh)
O=C1C=CC(=O)N1CCNc1ncc(C(F)(F)F)cc1Cl	TrxR1 inh 2µM
C=CCOc1ccc(/C(O)=C2/C(=O)C(=O)N(CCCN3CCOCC3)C2c2ccc(OC)cc2)cc1 (stereo unspecified)	TrxR1 inh inconclusive
O=C1CSC(=S)N1N=Cc1ccccc1O	Integrin act MD inconclusive (no result: GALK inh)
Cc1ccc(NC(=O)c2cc(NC(=O)c3ccco3)ccc2N2CCOCC2)cc1	none
CC(=O)c1ccc(NC(=O)/C=C/c2ccc(C)o2)cc1	TrxR1 inh 22µM (no result: Integrin act MD, GALK inh)
COC(=O)C1=C(C)C=C(N2CCOCC2)C(C(=O)OC)C1c1ccc(OC)cc1 (stereo unspecified)	none (no result: PI4K2A inh, TrxR1 substrate, Integrin act MD, GALK inh, TrxR1 inh)
Cc1ccc(NC(=O)/C=C/c2ccc(C)o2)c(C)c1	TrxR1 inh 20µM (no result: Integrin act MD, GALK inh)
CC(C(=O)N1CCCc2ccccc21)N1CCN(c2ccccn2)CC1 (stereo unspecified)	LDHA inh -38
COc1ccc(-c2nc3ccccn3c2CN2CCN(c3ccccc3F)CC2)cc1	none
COc1ccc(C(=O)OCC(=O)Nc2c(C(C)C)cccc2C(C)C)c(OC)c1OC	none (no result: PI4K2A inh, TrxR1 substrate, Integrin act MD, GALK inh, TrxR1 inh)
O=c1[nH]n(-c2ccccc2)c(=O)c2ccccc12	none
COc1cc(Nc2ccc(C)cc2)c([N+](=O)[O-])nc1[N+](=O)[O-]	TrxR1 inh 4.5µM
O=C1/C(=C/c2ccco2)N=C(N2CCCCC2)N1c1ccccc1	TrxR1 inh 70.8µM
